Data taken from PubChem BioAssay AID1159580 (chemical genetic matrix, 2015).
Values joined by “and” are separate entries in the source; they are usually repeats but may differ in a detail not shown here. Identical values can stand only once. In all, about 5,500 compounds went through this assay and about 2,000 (36%) were called active. About 18% were inconclusive and are not listed. No stated cut-off is given here; in the data, active means normalized growth mostly below about 0.91 (no sharp cut-off); inconclusive means no clear call, values can overlap the other calls; inactive means mostly above about 0.92. The list shows a part of the results.

Test: chemical genetic growth profiling, strain panel (AID 1159580);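 further: tested at 20 µM; growth read once vehicle control cultures reached saturation at 30 °C; 1 = growth at the plate median or of vehicle wells; lower values mean less growth of the strain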
Conditions: S. cerevisiae deletion strains, growth OD

Measured: normalized growth

CC[N+]1(C)CCCC(OC(=O)C(O)(c2ccccc2)c2ccccc2)C1 (stereo not given)
inactive: locus YAL013W, strain DEP1, active compounds read low 1.01 | locus YAL021C, strain ccr4, active compounds read low 1.01 | locus YAL026C, strain drs2, active compounds read low 1.03 | locus YAL030W, strain snc1, active compounds read low 1.02 | locus YBL061C, strain skt5, active compounds read low 1.03 | locus YBR009C, strain hhf1, active compounds read low 1.02 | locus YBR021W, strain FUR4, active compounds read low 1.02 | locus YBR023C, strain chs3, active compounds read low 1.02 | locus YBR171W, strain sec66, active compounds read low 1.03 | locus YBR229C, strain ROT2, active compounds read low 1.01 | locus YBR231C, strain swc5, active compounds read low 1.03 | locus YBR279W, strain paf1, active compounds read low 1.02 | locus YCL011C, strain gbp2, active compounds read low 1.03 | locus YCL016C, strain dcc1, active compounds read low 1.01 | locus YCL029C, strain bik1, active compounds read low 1.02 | locus YCL061C, strain MRC1, active compounds read low 1.02 | locus YCL069W, strain vba3, active compounds read low 1.03 | locus YCR088W, strain abp1, active compounds read low 1.02 | locus YDL005C, strain med2, active compounds read low 1.03 | locus YDL035C, strain GPR1, active compounds read low 1.02 | locus YDL040C, strain nat1, active compounds read low 1.01 | locus YDL074C, strain BRE1, active compounds read low 1 | locus YDL101C, strain DUN1, active compounds read low 1.01 | locus YDL134C, strain PPH21, active compounds read low 1.02 | locus YDL185W, strain tfp1, active compounds read low 1.01 | locus YDL192W, strain arf1, active compounds read low 1.02 | locus YDR001C, strain nth1, active compounds read low 1.02 | locus YDR069C, strain doa4, active compounds read low 1.03 | locus YDR101C, strain arx1, active compounds read low 1.02 | locus YDR137W, strain rgp1, active compounds read low 1.07 | locus YDR159W, strain sac3, active compounds read low 1 | locus YDR162C, strain NBP2, active compounds read low 1.01 | locus YDR195W, strain ref2 1.01 | locus YDR297W, strain sur2, active compounds read low 1.02 | locus YDR318W, strain mcm21, active compounds read low 1 | locus YDR334W, strain swr1, active compounds read low 1.03 | locus YDR335W, strain msn5, active compounds read low 1.03 | locus YDR388W, active compounds read low 1.02 | locus YDR392W, strain spt3, active compounds read low 0.931 | locus YDR502C, strain sam2, active compounds read low 1.01 | locus YEL003W, strain gim4, active compounds read low 1.02 | locus YEL037C, strain rad23, active compounds read low 1.02 | locus YEL061C, strain CIN8 (second series), active compounds read low 1.02 | locus YEL061C, strain CIN8, active compounds read low 1.01 | locus YER015W, strain faa2, active compounds read low 1.02 | locus YER016W, strain bim1, active compounds read low 1.02 | locus YER110C, active compounds read low 1.02 | locus YER111C, strain swi4, active compounds read low 1.03 | locus YER155C, strain BEM2 (second series), active compounds read low 1.01 | locus YER155C, strain BEM2, active compounds read low 1 | locus YER167W, strain BCK2, active compounds read low 1.01 | locus YFR010W, strain ubp6, active compounds read low 1.03 | locus YGL078C, strain dbp3, active compounds read low 1.02 | locus YGL086W, strain mad1, active compounds read low 1 | locus YGL167C, strain pmr1, active compounds read low 1.03 | locus YGL173C, strain kem1, active compounds read low 1.04 | locus YGL227W, strain vid30, active compounds read low 1.03 | locus YGL240W, strain doc1, active compounds read low 1.03 | locus YGL248W, strain PDE1, active compounds read low 1 | locus YGL253W, strain hxk2, active compounds read low 1.03 | locus YGR078C, strain PAC10, active compounds read low 1 | locus YGR135W, strain pre9, active compounds read low 1.02 | locus YGR229C, strain SMI1, active compounds read low 1.01 | locus YGR252W, strain gcn5, active compounds read low 1 | locus YHR013C, strain ard1, active compounds read low 1.04 | locus YHR027C, strain rpn1, active compounds read low 1.02 | locus YHR030C, strain SLT2, active compounds read low 1.01 and 1.02 | locus YHR079C, strain IRE1 (second series), active compounds read low 1.01 | locus YHR079C, strain IRE1, active compounds read low 1.03 | locus YHR094C, strain hxt1, active compounds read low 1.01 | locus YHR129C, strain ARP1, active compounds read low 0.999 | locus YHR142W, strain chs7, active compounds read low 1.03 | locus YHR200W, strain rpn10, active compounds read low 1.01 | locus YIL066C, strain RNR3, active compounds read low 1.02 | locus YIL073C, strain SPO22, active compounds read low 1.07 | locus YIL125W, strain kgd1, active compounds read low 1 | locus YIR030C, strain dcg1, active compounds read low 1.01 | locus YJL092W, strain hpr5, active compounds read low 1.02 | locus YJL095W, strain BCK1 (second series), active compounds read low 1.01 | locus YJL095W, strain BCK1, active compounds read low 0.998 and 1.03 | locus YJL115W, strain asf1, active compounds read low 1.03 | locus YJL129C, strain trk1, active compounds read low 1.04 | locus YJL134W, strain LCB3, active compounds read low 1 | locus YJL154C, strain vps35, active compounds read low 1.02 | locus YJL164C, strain tpk1, active compounds read low 1.01 | locus YJL166W, strain qcr8, active compounds read low 1.03 | locus YJL168C, strain set2, active compounds read low 1.01 | locus YJL187C, strain SWE1 (second series), active compounds read low 1.01 | locus YJL187C, strain SWE1, active compounds read low 1.02 | locus YJR043C, strain POL32, active compounds read low 1.04
